Rows were chosen to be rich in hits. Some 2.8% of all compounds tested hit in one or more screens of this group.
JMJD2C inh: blocks human GASC-1 demethylase activity | inhibition, % at 2.35 µM | AID 2099 | GST-JMJD2C(1-420) H3K9me3 demethylation, DELFIA europium | Q9H3R0 | 330,000 tested, 0.069% active;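 active = more than half of a compound's replicate wells show inhibition beyond 50%, single wells judged on their own value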;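 also: signal counts dimethyl H3K9 product captured on neutravidin plate; 0% = median of DMSO wells and 100% = 0.3 times that DMSO median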
Target sequence (Q9H3R0 1-420 limits assumed): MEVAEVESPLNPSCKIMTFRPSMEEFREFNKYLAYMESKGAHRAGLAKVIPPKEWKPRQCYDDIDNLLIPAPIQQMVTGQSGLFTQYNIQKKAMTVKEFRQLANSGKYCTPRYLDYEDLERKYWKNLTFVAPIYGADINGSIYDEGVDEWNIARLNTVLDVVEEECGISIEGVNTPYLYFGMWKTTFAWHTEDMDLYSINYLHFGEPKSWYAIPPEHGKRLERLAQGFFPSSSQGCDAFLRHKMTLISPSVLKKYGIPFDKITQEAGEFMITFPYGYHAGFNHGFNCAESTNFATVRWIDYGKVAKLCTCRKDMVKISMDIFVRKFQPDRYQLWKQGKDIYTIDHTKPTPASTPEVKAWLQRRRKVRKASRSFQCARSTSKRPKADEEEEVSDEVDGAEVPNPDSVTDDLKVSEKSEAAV
NR1D1 modulator: Rev-erb alpha (human) modulation; P20393; 370,000 tested, 0.79% active; Rev-erbα–FITC-DNA binding, fluorescence polarization, 90 min; AID 1259318; activity, % at 10 µM;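 active = activity above about 14%, limit read from the data; passing the limit was not always enough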;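 also: 0% = DMSO wells with 35 nM protein and 100% = DMSO wells with 750 nM protein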
PP1 inh: counter-screen for PP5 inhibitors: inhibitors of human PP1-alpha; P62136; inhibition, % at 6.7 µM; 320,000 tested, 0.9% active; purified PP1alpha, OMFP fluorescence; AID 2235;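 active = inhibition above the mean inhibition of all tested compounds plus 3 SD, computed separately for each screening campaign, cut at about 15% in these data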
PG9 binder: PG9 antibody binding by small molecule; TR-FRET gp120-PG9 antibody binding; inhibition, % at 6.7 µM; 360,000 tested, 0.43% active; AID 624416; in the data active = inhibition above about 8.5%
PP5 inh: blocks human protein phosphatase 5 activity; P53041; purified PP5c, OMFP substrate fluorescence; inhibition, % at 6.7 µM; 320,000 tested, 0.18% active; AID 1987;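 active = inhibition above the campaign's mean inhibition across all tested compounds plus 3 SD, cut at about 9.5% in these data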;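 also: 0% = DMSO only and 100% = 100 µM cantharidin control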
KLK7 zymogen act: activators of human kallikrein-7 zymogen | P49862 | purified proKLK7, EDANS-DABCYL substrate fluorescence; 100% is mature enzyme control, 0% vehicle | activation, % at 7 µM | 370,000 tested, 0.9% active;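 active = activation above the mean of all tested compounds plus 3 SD, computed per campaign excluding outliers beyond control limits, cut at about 13% in these data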
proKLK7 act conf: proKLK7 activation, confirmation. purified proKLK7, EDANS-DABCYL substrate fluorescence; scaled: vehicle 0, mature enzyme 100. 3,200 tested, 68% active. shares compounds with KLK7 zymogen act. AID 686949. activation, % at 7 µM;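 active = activation, as change over the incubation, above the mean of all tested compounds plus 3 SD, cut at about 13% in these data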
EDANS-DABCYL int: fluorescence interference counter-screen for KLK7 activators; activation, % at 7 µM; shares compounds with KLK7 zymogen act; AID 686952; 3,200 tested, 80% active; EDANS-DABCYL substrate fluorescence interference, no enzyme, 4 h; solvent 0%, active enzyme control 100%;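 active = activation above the all-compound mean plus 3 SD, ignoring values outside control-based bounds, cut at about 4.8% in these data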;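 also: value is the 4 h activation minus the activation read at time zero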
An asterisk follows results filed as active.

How did COc1cc(C)cc(C(=O)C=Cc2ccccc2)c1O do in these assays?
NR1D1 modulator: 2.7; PG9 binder: 1.4; KLK7 zymogen act: 14.1*; proKLK7 act conf: 9.1; EDANS-DABCYL int: 10.8*

What do the screens show for `Fc1cccc(Cn2ccc3ccc(-c4ccc5ccn(Cc6cccc(F)c6)c5c4)cc32)c1`?
NR1D1 modulator: 2.8; KLK7 zymogen act: -3.0

How did COc1ccc(Cl)cc1NC(=O)c1nnn(CC(=O)Nc2ccc(OC)c(OC)c2)c1N do in these assays?
JMJD2C inh: -0.7; NR1D1 modulator: -0.1; PP1 inh: -1.1; PG9 binder: -0.3; PP5 inh: -0.3; KLK7 zymogen act: -0.2

Results for O=C(O)CNC(=O)CC1S/C(=N/N=C/c2ccccc2O)NC1=O (centres undefined) ?
JMJD2C inh: -10.5; NR1D1 modulator: 2.6; PP1 inh: 3.6; PG9 binder: -2.2; PP5 inh: 1.9; KLK7 zymogen act: 21.3*; proKLK7 act conf: 33.6*; EDANS-DABCYL int: 40.7*

Results for COc1ccc(C(=O)/C=C/c2ccc(O)cc2)cc1 ?
JMJD2C inh: 10.2; NR1D1 modulator: -3.5; PP1 inh: 0.0; PG9 binder: 0.6; PP5 inh: 0.8; KLK7 zymogen act: 17.6*; proKLK7 act conf: 4.3; EDANS-DABCYL int: 5.5*

What do the screens show for `Cc1ccc(/C=C2\Oc3c(ccc(O)c3CN3CCN(C)CC3)C2=O)cc1`?
JMJD2C inh: -13.7; NR1D1 modulator: 3.0; PP1 inh: -2.2; PG9 binder: -3.5; PP5 inh: 2.8; KLK7 zymogen act: 57.5*; proKLK7 act conf: 31.1*; EDANS-DABCYL int: 25.2*

How did C[C@@H]1CN([C@@H](C)CO)C(=O)CCCn2cc(nn2)CO[C@H]1CN(C)C(=O)Nc1ccc(C(F)(F)F)cc1 do in these assays?
NR1D1 modulator: 0.7; PG9 binder: 0.6; KLK7 zymogen act: 0.0

Results for CCc1cc(=O)oc2c(C)c(O)c(CN3CCCCC3)cc12 ?
JMJD2C inh: -14.3; NR1D1 modulator: -8.0; PP1 inh: -6.0; PG9 binder: 1.6; PP5 inh: 2.4; KLK7 zymogen act: 49.0*; proKLK7 act conf: 63.5*; EDANS-DABCYL int: 78.6*

How did CCCCc1cc(=O)oc2c(CN(C)C)c(O)ccc12 do in these assays?
JMJD2C inh: -1.6; NR1D1 modulator: -5.1; PP1 inh: -6.3; PG9 binder: 3.2; PP5 inh: -0.1; KLK7 zymogen act: 54.6*; proKLK7 act conf: 62.6*; EDANS-DABCYL int: 66.4*

How did C[C@]12c3[nH]c4cc(-c5ccco5)ccc4c3CCN1C(=O)[C@@H](CC(=O)NCc1ccco1)C[C@@H]2C(=O)N1CCOCC1 do in these assays?
NR1D1 modulator: -1.2; PG9 binder: 0.9; KLK7 zymogen act: 75.1*; proKLK7 act conf: 81.3*; EDANS-DABCYL int: 75.4*

Results for CCCCNC(=O)C[C@H]1C[C@@]2(C(=O)OC)C(=C[C@H](COCc3ccccc3)O[C@@H]2C)N(Cc2ccccc2)C1=O ?
NR1D1 modulator: 0.9; KLK7 zymogen act: 0.4

How did COc1cccc(CNC(=O)[C@H]2CCCN2C(=O)[C@H]2CCCN2S(=O)(=O)c2cccc(C)c2)c1 do in these assays?
NR1D1 modulator: 2.6; PG9 binder: 0.1; KLK7 zymogen act: 0.5

How did COc1cc(/C=C/C(=O)c2c(O)cc(C)oc2=O)cc(OC)c1O do in these assays?
JMJD2C inh: -13.0; NR1D1 modulator: -5.1; PP1 inh: 2.4; PG9 binder: -3.8; PP5 inh: -0.6; KLK7 zymogen act: -1.9

What do the screens show for `CNc1ccc2ncc(-c3cccc(C(=O)N(C)C)c3)n2n1`?
NR1D1 modulator: -5.7; PG9 binder: -0.2; KLK7 zymogen act: 41.9*; proKLK7 act conf: 39.6*; EDANS-DABCYL int: 41.8*
